Assay outcomes deposited in PubChem BioAssay by several laboratories.
Sampled rows, rich in hits. Any-hit rate of the full collection: about 2.1%.
PAX8 inh HTS = inhibitors of PAX8 transcriptional activity in RMG-I cells; RMG-I TPO-luciferase reporter, SteadyGlo, 24 h; inhibition, % at 12.6 µM; 360,000 tested, 1.2% active;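 active = mean replicate inhibition at least 60% with every replicate also reaching 60%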;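 note: luciferase light reporting Pax8 driven TPO promoter activity; plate controls were median of neutral control wells for no effect and mitoxantrone controls for full effect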
EWS-Fli inh = blocks EWS/Fli oncoprotein-driven transcription; A673 NR0B1-luciferase reporter, viability-normalised; inhibition, % at 12.6 µM; 350,000 tested, 0.67% active; AID 651661;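 active = mean inhibition of at least 50% after viability correction, with every replicate also passing that limit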;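 note: firefly luciferase signal divided by Alamar Blue viability fluorescence both relative to DMSO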
KKLEB tox = counter-screen for CF NF-kB inhibitors: cytotoxicity | activity change (cytotoxicity), % at 5 µM | 360,000 tested, 0.36% active | KKLEB CF airway cells viability, ATPlite luminescence, overnight; active compounds read low; cells stimulated with P. aeruginosa culture filtrate | AID 602141;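 active = corrected activity change at or below -50% at 5 µM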
HIF-2a block = HIF-2a inhibition; 786-0 RCC cells HIF-2a reporter, luciferase luminescence, overnight; inhibition, % at 18.8 µM; 360,000 tested, 0.72% active; AID 624352;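 active = inhibition of the luminescence signal of 40% or more relative to plate controls, in a single-dose primary screen at 18.75 µM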
CF NFkB block = blocks PAF-induced NF-kB reporter in cystic fibrosis cells. KKLEB NF-kB-GFP reporter, GFP fluorescence overnight. inhibition, % at 5 µM. 360,000 tested, 0.86% active. AID 588850;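 active = at least 50% inhibition at 5 µM, scaled per plate between neutral and stimulator controls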;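 note: PAF is a Pseudomonas aeruginosa culture filtrate used as stimulus; plate controls were PAF-stimulated DMSO wells for no effect and unstimulated DMSO wells for full effect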
The depositor's hits bear a star; nt = not tested or not shown.

SMILES	PAX8 inh HTS	EWS-Fli inh	KKLEB tox	HIF-2a block	CF NFkB block
C[C@H]1CN([C@@H](C)CO)C(=O)c2cc(NS(=O)(=O)c3ccc(F)cc3)ccc2O[C@@H]1CN(C)Cc1ccc(C(F)(F)F)cc1	-11.4	-1.0	nt	nt	nt
Cc1c(NC(=S)Nc2cccc(Cl)c2)c(=O)n(-c2ccccc2)n1C	-18.3	4.6	16.7	12.1	-17.7
Clc1ccc(/C=C/c2nc3ccccc3[nH]2)cc1	5.5	nt	-73.8*	-46.0	-14.5
O=C(NC1CCC1)[C@@H]1[C@@H](CO)[C@@H]2Cn3c(ccc(/C=C/c4ccccc4)c3=O)[C@@H]2N1Cc1cncnc1	nt	7.8	nt	nt	nt
O=C(C[C@@H]1C=C[C@@H](NC(=O)CC2CC2)[C@H](CO)O1)NCc1ccc(Cl)cc1	-11.3	-8.8	nt	nt	nt
Cc1cc(-n2c(C)cc(C(=O)CSc3nnnn3-c3ccc(Cl)cc3)c2C)no1	nt	nt	-67.9*	-9.1	50.6*
C[C@H](CO)N1C[C@H](C)[C@H](CN(C)Cc2ccc(C(F)(F)F)cc2)Oc2c(NC(=O)CCCCCC(=O)Nc3ccccc3N)cccc2C1=O	40.1	39.9	nt	nt	nt
CCC(=O)Nc1ccc(NC(=O)c2oc3ccccc3c2C)cc1	-16.6	-0.9	-0.9	62.0*	-5.3
Cc1nn(C2CCS(=O)(=O)C2)c2nc(C3CC3)cc(C(=O)Nc3cccc(C#N)c3)c12 (stereo not given)	74.7*	11.4	-4.4	24.4	10.3
CCOC(=O)c1cccc(NC(=O)c2ccc3c(c2)OCO3)c1	-107.3	70.9*	2.9	-124.0	-5.6
O=C(NC1CCCCC1)C(c1ccc(F)cc1)N(Cc1ccco1)C(=O)CN1C(=O)c2ccccc2S1(=O)=O (stereo not given)	102.3*	7.3	7.6	4.2	-22.5
COc1ccc([Si](C)(C)[C@@H]2[C@@H](CCO)O[C@]3(C(=O)N(C)c4ccccc43)[C@H]2C)cc1	80.6*	10.1	nt	nt	nt
COc1cccc(CN(C)C[C@@H]2OCc3cn(nn3)CCCC(=O)N([C@@H](C)CO)C[C@@H]2C)c1	-6.0	3.1	nt	nt	nt
CC(=O)N1[C@@H]2Cn3c(cccc3=O)[C@H]1[C@@H](C(=O)N[C@H](C)c1ccccc1)[C@@H]2CO	-9.5	nt	nt	nt	nt
CN(C)CC/C=C1\c2ccccc2COc2ccccc21	-20.6	-3.3	-55.6*	-9.7	-10.8
COc1ccc(-c2ccc(OC)c([C@H]3[C@H]4C=CC[C@@H](C)[C@@H]4C(=O)N3Cc3ccccc3)c2)cc1OC	2.7	10.7	-16.9	18.2	35.4
O=C(N[C@H]1C=C[C@H](CC(=O)N2CCc3ccccc3C2)O[C@H]1CO)C1CCOCC1	nt	14.1	nt	nt	nt
NCC[C@H]1CC[C@@H](NS(=O)(=O)c2ccc(Cl)cc2)[C@H](CO)O1	1.7	10.5	nt	nt	nt
CC1CC(C)CN(S(=O)(=O)c2ccc(NC(=O)c3ccc(=O)[nH]c3)cc2)C1 (stereo not given)	39.5	63.7*	-20.9	15.6	35.5
COc1ccc(S(=O)(=O)N[C@H]2CC[C@@H](CC(=O)N3CCc4ccccc4C3)O[C@H]2CO)cc1	9.4	-4.6	nt	nt	nt
Cc1cccc(Nc2nc(N)nc(CCl)n2)c1	89.8*	39.7	-6.0	-21.5	25.5
OC[C@H]1CC[C@@H]2O[C@H](CCc3ccc(C#CCc4ccccc4)cc3)[C@@H](n3cc(-c4ccccc4)nn3)C[C@@H]2O1	70.7*	13.3	nt	nt	nt
O=C1C(Cl)=C(NCCN2CCOCC2)C(=O)c2ccccc21	10.5	-8.3	3.5	-6.6	12.4
Cc1ccc2nc(-c3ccncc3)c(Nc3ccccc3)n2c1	65.2*	10.5	-5.6	7.5	14.6
C[C@@H]1CN([C@H](C)CO)C(=O)c2cc(NS(=O)(=O)c3ccc(Cl)cc3)ccc2O[C@@H](C)CCCCO[C@H]1CN(C)C(=O)Nc1ccc(F)cc1	66.6*	1.9	nt	nt	nt
SMILES	PAX8 inh HTS	EWS-Fli inh	KKLEB tox	HIF-2a block	CF NFkB block
C[C@H]1CCCCO[C@H](CN(C)C(=O)Nc2ccc(F)cc2)[C@@H](C)CN([C@@H](C)CO)C(=O)c2cc(NS(=O)(=O)c3ccc(F)cc3)ccc2O1	66.9*	17.0	nt	nt	nt
CN1C(=O)c2cc(NC(=O)C3CCCC3)ccc2OC[C@@H]2O[C@@H](CC(=O)NCC(F)(F)F)CC[C@@H]21	5.0	3.9	nt	nt	nt
CC1CC(C)CN(C(=O)c2ccc(NC(=O)c3ccc(=O)[nH]c3)cc2)C1 (stereo not given)	0.4	1.8	-6.4	12.5	5.1
CC(=O)NC1=NC(=O)/C(=C/c2cn(C(C)=O)nc2-c2ccccc2)S1	-20.8	8.5	-5.3	5.9	57.1*
CCOC(=O)c1c(N)n(CCOC(=O)c2cccs2)c2nc3ccccc3nc12	nt	nt	-37.7	-6.3	50.3*
COc1ccccc1CNS(=O)(=O)c1ccc(-c2cnc(C3CC3)o2)cc1	33.6	61.2*	-16.9	6.6	24.0
COc1ccc(N2C(c3ccsc3)=Cc3cc4c(cc3C2c2c[nH]c3ccccc23)OCO4)cc1 (stereo not given)	73.0*	11.2	nt	-19.1	nt
COCC#Cc1ccc([C@H]2[C@H](CO)N3CCCCN(S(=O)(=O)c4cccc(OC)c4)C[C@@H]23)cc1	-25.3	nt	nt	nt	nt
CN(C)C(=O)[C@H]1[C@H](CO)[C@H]2Cn3c(ccc(C4=CCCC4)c3=O)[C@@H]1N2C(=O)c1ccccc1	-3.4	-0.9	nt	nt	nt
CC(C)C#Cc1cnc2c(c1)C(=O)N([C@H](C)CO)C[C@@H](C)[C@@H](CN(C)C(=O)Nc1ccccc1F)O2	nt	-9.4	nt	nt	nt
COc1ccc(CN(C)C[C@H]2OCCCC[C@@H](C)Oc3ccc(NC(=O)CCC(F)(F)F)cc3C(=O)N([C@@H](C)CO)C[C@H]2C)cc1	6.9	-0.7	nt	nt	nt
Cc1ccc(S(=O)(=O)Nc2cccc3c2O[C@H](CN(C)Cc2ccc(C(=O)O)cc2)[C@@H](C)CN([C@H](C)CO)C3=O)cc1	nt	-2.0	nt	nt	nt
CN(Cc1cc(=O)[nH]c2ccccc12)C(=O)c1ccccc1	nt	6.0	-5.6	-22.5	9.1
CCOc1ccccc1NC(=O)/C(C#N)=C/c1c(C)nn(-c2ccc(F)cc2)c1Cl	5.9	0.0	-17.8	20.6	24.5
Cc1cccc(C)c1NC(=S)Nc1c(C)n(C)n(-c2ccccc2)c1=O	76.0*	1.8	-3.2	14.2	8.0
COc1ccc(C#Cc2ccc([C@H]3[C@H]4CN(C(=O)Nc5ccccc5)CCCCN4[C@H]3CO)cc2)cc1	-20.5	-3.0	nt	nt	nt
Cc1ccc(N=Cc2cc(Cc3ccccc3Cl)cc([N+](=O)[O-])c2O)c(O)c1	nt	nt	6.1	-31.6	73.3*
COc1cccc(S(=O)(=O)N2CCCCN3[C@H](C2)[C@@H](c2ccc(C#CC(C)C)cc2)[C@@H]3CO)c1	57.4	10.6	nt	nt	nt
COc1ccc(NC(=O)C(Sc2nnc(-c3ccncc3)n2-c2ccccc2C)c2ccccc2)cc1Cl (stereo not given)	115.0*	-1.4	-28.6	8.4	-8.7
C[C@@H]1CC=C[C@@H]2[C@H]1C(=O)N(Cc1ccccc1)[C@H]2c1ccccc1Br	-20.3	18.2	-4.0	1.0	21.4
C[C@@H]1CN([C@@H](C)CO)C(=O)Cc2cc(NC(=O)Cc3ccccc3)ccc2O[C@@H]1CN(C)Cc1ccc(C(F)(F)F)cc1	26.6	nt	nt	nt	nt
CCCNC(=O)N1CCC2(CC1)CN(C(=O)NC(C)C)[C@H](CO)c1c2c2ccc(OC)cc2n1C	8.0	-6.5	nt	nt	nt
CC(C)(C=O)C1=CC(=O)c2ccccc2C1=O	64.7*	nt	-1.3	41.9*	-11.5
